Measurements as given in PubChem BioAssay (EPA / NIEHS).
Calls of active or inactive are those of the source. Rule for the calls: active = hit-call score of the fitted dose curve at least 0.9, where 1 is the maximum; inactive = score below 0.9.

Read-out: Signal transducer and activator of transcription 3 (Homo sapiens) (UniProt P40763)
Assay: LTEA_HepaRG_STAT3: Life Technologies and Expression Analysis (LTEA) Assay for Signal transducer and activator of transcription (STAT3) using HepaRG (AID 2283529)
Details: mRNA level, 48 h; actives raise or lower the signal
Procedure: LTEA_HepaRG is a cell based, multiplexed-readout assay that uses HepaRG, a human liver cell line, with measurements taken at 48 hours after chemical dosing on a 96-well plate.LTEA_HepaRG_STAT3 is one of 102 assay component(s) measured in the LTEA HepaRG cell culture assay. It is a marker of Cell proliferation, survival, death.Data from the assay component LTEA_HepaRG_STAT3 was analyzed into 1 endpoint. This assay endpoint, LTEA_HepaRG_STAT3, was analyzed with bidirectional fitting relative to DMSO as the negative control and baseline of activity. Using a type of inducible reporter, measures of mRNA induction for gain or loss-of-signal activity can be used to understand regulation of transcription factor activity. To generalize the intended target to other relatable targets, this assay endpoint is annotated to the dna binding intended target family, where the subfamily is stat protein.
A total of 1060 chemcials from the ToxCast library were tested in eight-point concentration-response experiments. Cell culture and cytotoxicity assays were conducted at Thermo Fisher Scientific's Custom Services facility (Madison, WI). A single lot of human HepaRG cells (Thermo Fisher Scientific, Frederick, MD) was used for the cell culture experiments. 96-well format collagen type I coated plates of human HepaRG cells were prepared using established methods. Briefly, cryopreserved HepaRG cells were thawed, plated at a density of approximately 100,000 cells/well in HepaRG Thaw, Plate, and General Purpose media (HPRG770, Thermo Fisher Scientific), and incubated for 48 hours. 0.5% DMSO was selected as vehicle control to balance the requisite need of DMSO in HepaRG cultures to maintain differentiation (for example, baseline metabolism, proportions of hepatocytes vs. cholangiocytes), while enabling further hepatic receptor pathway activation (for example, PXR and CAR) in response to chemical exposure. 48 hours after plating, the culture medium was replaced with HepaRG Serum-Free Incudtion Media. Cells were exposed to each test chemical in duplicate and maintained in CO2 incubators for another 48 hours. Chemical plates were thawed to room temperature and 200x concentrations of treatment groups were prepared. 8-point conentration-reponse curves were made with the highest exposure at 100 uM, followed by half-log dilutions, all in 0.5% DMSO. Each test plate contained variouse controls, induction positive controls (1mM phenobarbital), cytotoxicity positive controls ([…] aflatoxin B1), vehicle controls (0.5% DMSO), and total lysis controls (0.5% DMSO). Cell morphology images were taken using an Essen IncuCyte FLR automated microscope, with six 96-well plates imaged in about 24 minutes. Images were captured and exported and JPEG files. Spent culture media was transfered to black-well plates for the LDH assay, and remaining media was sorted at -80 C for later use. Cells were treated with RLT buffer and frozen until shipped for gene expression analysis. Total RNA was isolated from the cell suspension in 75 uL of Buffer RLT (Qiagen, Germantown, MD 20874) by Quintiles/Expression Analysis (Durham, NC) using a custom isolation procedure. Total RNA from each plate well was transferred to a preamplification plate. Fluidigm's 96.96 Dynamic ArrayTM (Fluidigm, Amsterdam, the Netherlands) technology was used for gene expression analyses by quantitative reverse transcription polymerase chain reaction (qRT-PCR, performed by Quintiles/Expression Analysis, Durham, NC)89. Standard TaqManTM Assays (Applied Biosystems/ThermoFisher Scientific, Foster City, CA) were used to assess the expression of 93 genes selected based on their selectivity and sensitivity to important hepatic receptors known to be modulated by environmental chemicals; importance in human hepatocyte functionality; and hepatotoxicity. […]

Chain of Signal transducer and activator of transcription 3 (Homo sapiens) (P40763 whole entry, looked up): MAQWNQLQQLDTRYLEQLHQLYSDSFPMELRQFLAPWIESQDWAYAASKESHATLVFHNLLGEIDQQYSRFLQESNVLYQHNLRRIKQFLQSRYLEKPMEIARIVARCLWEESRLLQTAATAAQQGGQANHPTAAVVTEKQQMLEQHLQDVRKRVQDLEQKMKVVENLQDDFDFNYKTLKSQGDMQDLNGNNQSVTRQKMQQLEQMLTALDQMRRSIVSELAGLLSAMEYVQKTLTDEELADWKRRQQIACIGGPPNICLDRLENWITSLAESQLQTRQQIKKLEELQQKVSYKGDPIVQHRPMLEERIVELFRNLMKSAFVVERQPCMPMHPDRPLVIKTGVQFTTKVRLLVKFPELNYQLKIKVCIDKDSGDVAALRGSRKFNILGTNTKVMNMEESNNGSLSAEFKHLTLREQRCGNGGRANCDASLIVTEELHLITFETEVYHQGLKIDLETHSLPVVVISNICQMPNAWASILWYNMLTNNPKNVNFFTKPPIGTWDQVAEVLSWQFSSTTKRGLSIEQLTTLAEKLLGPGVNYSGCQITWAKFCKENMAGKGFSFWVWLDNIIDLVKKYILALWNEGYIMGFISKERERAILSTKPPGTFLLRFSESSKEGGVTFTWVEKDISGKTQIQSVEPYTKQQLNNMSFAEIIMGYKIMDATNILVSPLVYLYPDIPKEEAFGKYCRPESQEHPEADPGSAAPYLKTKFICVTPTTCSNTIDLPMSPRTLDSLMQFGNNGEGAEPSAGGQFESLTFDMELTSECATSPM

SMILES | outcome | AC50
Oc1ccc(O)cc1 | inactive | –
O=C(N[C@@H](c1ccccc1)[C@@H]1CCCCN1)c1cccc(C(F)(F)F)c1Cl | – | 80.3 µM (active)
CC(COCC(C)OC(=O)c1ccccc1)OC(=O)c1ccccc1 (stereo not given) | inactive | –
CC(C)(C)c1ccccc1 | inactive | –
O=C(Oc1ccccc1)c1cccc(C(=O)Oc2ccccc2)c1 | inactive | –
O=Cc1ccccc1C=O | inactive | –
CC1(C)C(=O)NC(=O)N1CO | inactive | –
CN(C)CCCN1c2ccccc2Sc2ccc(Cl)cc21 | inactive | –
Cc1cn([C@H]2C=C[C@@H](CO)O2)c(=O)[nH]c1=O | inactive | –
O=C1NC(=O)C(c2ccccc2)(c2ccccc2)N1 | inactive | –
C/C=C/C=C/C(=O)O | inactive | –
CC(C)COC(=O)CCCCC(=O)OCC(C)C | inactive | –
Cc1ccc(-c2cc(C(F)(F)F)nn2-c2ccc(S(N)(=O)=O)cc2)cc1 | – | 89.2 µM (active)
Nc1nc(=S)c2[nH]cnc2[nH]1 | inactive | –
CCOCCOCCO | inactive | –
O=C1O[C@H]([C@H](O)CO)C(O)=C1O | inactive | –
CC(=O)S[C@H](C(=O)N[C@H]1Cc2ccccc2[C@H]2CCC[C@@H](C(=O)O)N2C1=O)C(C)C | inactive | –
CS(=O)(=O)c1ccc([C@@H](C[C@H]2CCC(=O)C2)C(=O)Nc2cnccn2)cc1Cl | – | 50 µM (active)
Cn1cnc2c1c(=O)[nH]c(=O)n2C | inactive | –
CCCCC(CC)COC(=O)CCCCCCCC(=O)OCC(CC)CCCC (stereo not given) | inactive | –

SMILES | outcome | AC50
O=C(O)CC(O)(CC(=O)O)C(=O)O | inactive | –
CCCCOC(=O)CCCCC(=O)OCCCC | inactive | –
COc1ccc(C(=O)Nc2nc3ccccc3c(NCc3ccccc3)c2C#N)cc1 | inactive | –
CC(=O)O | inactive | –
CC(C)c1cccc(C(C)C)c1 | inactive | –
CC1=C(C)S(=O)(=O)CCS1(=O)=O | inactive | –
NC(=Nc1ccccc1)Nc1ccccc1 | inactive | –
CCCCCCC(CCCCCCCCCCC(=O)OCC(COC(C)=O)OC(C)=O)OC(C)=O (stereo not given) | inactive | –
CC(C)NCC(O)c1ccc(O)c(O)c1 (stereo not given) | inactive | –
O=C(O)c1[nH]n(-c2ccc(S(=O)(=O)O)cc2)c(=O)c1N=Nc1ccc(S(=O)(=O)O)cc1 | inactive | –
COC(=O)[C@H]1[C@H]2C[C@@H]3c4[nH]c5cc(OC)ccc5c4CCN3C[C@H]2C[C@@H](OC(=O)c2cc(OC)c(OC)c(OC)c2)[C@@H]1OC | inactive | –
OCC(CO)n1cnc(-c2ccc(F)cc2)c1-c1ccnc(Oc2ccccc2)n1 | inactive | –
OCC(O)CO | inactive | –
N[C@@H](Cc1c[nH]c2ccccc12)C(=O)O | inactive | –
CCCCc1nc2cccnc2n1Cc1ccc(-c2ccccc2-c2nnn[nH]2)cc1 | inactive | –
CCCCCCCCCCCCCCOS(=O)(=O)O | inactive | –
O=C1OC(c2ccc(O)cc2)(c2ccc(O)cc2)c2ccccc21 | inactive | –
Cc1cc(Cc2ccc(N)c(C)c2)ccc1N | inactive | –
CC(=O)OCC(COC(C)=O)OC(C)=O | inactive | –
CCCCCCC(C=O)=Cc1ccccc1 | inactive | –
